Source: ChEMBL document CHEMBL2218924, “A broad activity screen in support of a chemogenomic map for kinase signalling research and drug discovery” (Biochem J, 2013)

Experiments:
[1] = biological target: T1, Tyrosine-protein kinase ITK/TSK (Homo sapiens) (UniProt Q08881); conditions: at 10 µM
T1 sequence (whole entry): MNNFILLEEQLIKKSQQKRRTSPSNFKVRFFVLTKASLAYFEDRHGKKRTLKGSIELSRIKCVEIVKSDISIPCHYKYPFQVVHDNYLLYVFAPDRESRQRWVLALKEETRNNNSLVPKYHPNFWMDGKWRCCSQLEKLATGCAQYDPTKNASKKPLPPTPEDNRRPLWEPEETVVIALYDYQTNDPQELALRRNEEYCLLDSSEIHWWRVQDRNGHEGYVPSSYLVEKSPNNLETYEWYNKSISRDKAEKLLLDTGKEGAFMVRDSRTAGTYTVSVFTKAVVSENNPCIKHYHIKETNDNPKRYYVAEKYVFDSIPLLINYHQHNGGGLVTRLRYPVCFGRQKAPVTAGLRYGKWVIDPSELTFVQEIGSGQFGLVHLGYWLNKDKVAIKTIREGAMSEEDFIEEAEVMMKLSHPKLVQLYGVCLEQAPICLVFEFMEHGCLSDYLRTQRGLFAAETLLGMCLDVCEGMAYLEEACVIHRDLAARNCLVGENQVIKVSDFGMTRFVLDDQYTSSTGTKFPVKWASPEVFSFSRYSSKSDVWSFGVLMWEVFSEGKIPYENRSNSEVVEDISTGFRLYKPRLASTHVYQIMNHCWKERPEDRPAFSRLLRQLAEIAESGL

[2] = biological target: Tyrosine-protein kinase JAK2 (Homo sapiens) (UniProt O60674); conditions: at 1 µM
[3] = biological target: Tyrosine-protein kinase JAK2 (Homo sapiens) (UniProt O60674); conditions: at 10 µM
[4] = biological target: T2, Tyrosine-protein kinase JAK3 (Homo sapiens) (UniProt P52333); conditions: at 1 µM
T2 sequence (whole entry): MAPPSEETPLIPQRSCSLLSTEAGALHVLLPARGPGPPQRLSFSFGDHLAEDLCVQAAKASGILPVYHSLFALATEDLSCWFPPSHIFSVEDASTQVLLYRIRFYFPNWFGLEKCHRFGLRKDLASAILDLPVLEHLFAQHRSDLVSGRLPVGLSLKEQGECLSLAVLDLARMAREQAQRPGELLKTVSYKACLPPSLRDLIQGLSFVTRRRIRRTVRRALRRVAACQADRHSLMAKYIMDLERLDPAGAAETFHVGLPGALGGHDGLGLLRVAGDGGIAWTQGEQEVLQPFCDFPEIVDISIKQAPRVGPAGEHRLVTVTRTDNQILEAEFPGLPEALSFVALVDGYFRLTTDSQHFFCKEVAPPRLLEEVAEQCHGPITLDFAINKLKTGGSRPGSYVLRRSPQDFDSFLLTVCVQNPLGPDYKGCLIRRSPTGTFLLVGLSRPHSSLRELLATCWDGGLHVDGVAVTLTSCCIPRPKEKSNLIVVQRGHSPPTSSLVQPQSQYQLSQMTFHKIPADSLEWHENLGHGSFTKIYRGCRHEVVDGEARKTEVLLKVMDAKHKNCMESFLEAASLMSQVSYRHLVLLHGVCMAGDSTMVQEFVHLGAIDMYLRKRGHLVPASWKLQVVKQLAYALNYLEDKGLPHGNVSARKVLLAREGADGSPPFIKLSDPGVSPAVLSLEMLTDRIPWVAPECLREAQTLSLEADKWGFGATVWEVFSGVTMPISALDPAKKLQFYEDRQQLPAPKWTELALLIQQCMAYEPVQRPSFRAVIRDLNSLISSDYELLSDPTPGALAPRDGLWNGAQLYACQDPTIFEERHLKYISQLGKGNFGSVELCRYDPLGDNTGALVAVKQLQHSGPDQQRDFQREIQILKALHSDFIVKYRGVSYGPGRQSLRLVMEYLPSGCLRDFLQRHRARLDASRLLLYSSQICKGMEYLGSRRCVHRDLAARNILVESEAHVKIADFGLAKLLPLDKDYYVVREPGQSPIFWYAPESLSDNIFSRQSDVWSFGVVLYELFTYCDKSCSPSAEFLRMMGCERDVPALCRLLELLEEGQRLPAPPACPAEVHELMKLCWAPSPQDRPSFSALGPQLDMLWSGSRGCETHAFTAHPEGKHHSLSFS

[5] = biological target: T2, Tyrosine-protein kinase JAK3 (Homo sapiens); conditions: at 10 µM
[6] = biological target: Mitogen-activated protein kinase 8 (Homo sapiens) (UniProt P45983); conditions: at 1 µM
[7] = biological target: Mitogen-activated protein kinase 8 (Homo sapiens) (UniProt P45983); conditions: at 10 µM
[8] = biological target: Mitogen-activated protein kinase 9 (Homo sapiens) (UniProt P45984); conditions: at 1 µM
[9] = biological target: Mitogen-activated protein kinase 9 (Homo sapiens) (UniProt P45984); conditions: at 10 µM
[10] = biological target: Mitogen-activated protein kinase 10 (Homo sapiens) (UniProt P53779); conditions: at 1 µM
Mitogen-activated protein kinase 10 (Homo sapiens), sequence (P53779 whole entry): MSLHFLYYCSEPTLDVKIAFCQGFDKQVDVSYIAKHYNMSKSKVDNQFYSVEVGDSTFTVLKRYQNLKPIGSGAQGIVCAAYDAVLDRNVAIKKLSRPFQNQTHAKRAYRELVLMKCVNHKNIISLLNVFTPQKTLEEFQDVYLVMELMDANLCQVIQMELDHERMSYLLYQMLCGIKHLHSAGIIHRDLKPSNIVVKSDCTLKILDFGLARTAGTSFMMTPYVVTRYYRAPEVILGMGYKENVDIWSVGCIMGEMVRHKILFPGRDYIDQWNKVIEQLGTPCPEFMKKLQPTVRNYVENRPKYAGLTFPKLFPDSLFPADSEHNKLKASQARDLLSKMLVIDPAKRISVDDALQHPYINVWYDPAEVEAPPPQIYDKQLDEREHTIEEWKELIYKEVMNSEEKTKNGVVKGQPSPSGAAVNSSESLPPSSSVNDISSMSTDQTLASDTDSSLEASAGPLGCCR

Mitogen-activated protein kinase 8 (Homo sapiens), sequence (P45983 whole entry): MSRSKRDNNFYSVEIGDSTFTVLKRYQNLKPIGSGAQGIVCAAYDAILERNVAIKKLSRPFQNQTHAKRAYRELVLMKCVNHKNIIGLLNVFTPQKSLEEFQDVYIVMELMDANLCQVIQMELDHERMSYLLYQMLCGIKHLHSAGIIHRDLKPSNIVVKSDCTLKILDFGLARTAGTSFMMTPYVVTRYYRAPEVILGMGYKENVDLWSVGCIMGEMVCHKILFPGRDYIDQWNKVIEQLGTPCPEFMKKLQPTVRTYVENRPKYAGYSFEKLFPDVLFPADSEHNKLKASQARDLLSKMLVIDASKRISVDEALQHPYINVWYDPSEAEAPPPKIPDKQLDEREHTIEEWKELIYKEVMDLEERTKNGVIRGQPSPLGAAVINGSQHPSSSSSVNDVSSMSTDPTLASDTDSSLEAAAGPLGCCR
Tyrosine-protein kinase JAK2 (Homo sapiens), sequence (O60674 whole entry): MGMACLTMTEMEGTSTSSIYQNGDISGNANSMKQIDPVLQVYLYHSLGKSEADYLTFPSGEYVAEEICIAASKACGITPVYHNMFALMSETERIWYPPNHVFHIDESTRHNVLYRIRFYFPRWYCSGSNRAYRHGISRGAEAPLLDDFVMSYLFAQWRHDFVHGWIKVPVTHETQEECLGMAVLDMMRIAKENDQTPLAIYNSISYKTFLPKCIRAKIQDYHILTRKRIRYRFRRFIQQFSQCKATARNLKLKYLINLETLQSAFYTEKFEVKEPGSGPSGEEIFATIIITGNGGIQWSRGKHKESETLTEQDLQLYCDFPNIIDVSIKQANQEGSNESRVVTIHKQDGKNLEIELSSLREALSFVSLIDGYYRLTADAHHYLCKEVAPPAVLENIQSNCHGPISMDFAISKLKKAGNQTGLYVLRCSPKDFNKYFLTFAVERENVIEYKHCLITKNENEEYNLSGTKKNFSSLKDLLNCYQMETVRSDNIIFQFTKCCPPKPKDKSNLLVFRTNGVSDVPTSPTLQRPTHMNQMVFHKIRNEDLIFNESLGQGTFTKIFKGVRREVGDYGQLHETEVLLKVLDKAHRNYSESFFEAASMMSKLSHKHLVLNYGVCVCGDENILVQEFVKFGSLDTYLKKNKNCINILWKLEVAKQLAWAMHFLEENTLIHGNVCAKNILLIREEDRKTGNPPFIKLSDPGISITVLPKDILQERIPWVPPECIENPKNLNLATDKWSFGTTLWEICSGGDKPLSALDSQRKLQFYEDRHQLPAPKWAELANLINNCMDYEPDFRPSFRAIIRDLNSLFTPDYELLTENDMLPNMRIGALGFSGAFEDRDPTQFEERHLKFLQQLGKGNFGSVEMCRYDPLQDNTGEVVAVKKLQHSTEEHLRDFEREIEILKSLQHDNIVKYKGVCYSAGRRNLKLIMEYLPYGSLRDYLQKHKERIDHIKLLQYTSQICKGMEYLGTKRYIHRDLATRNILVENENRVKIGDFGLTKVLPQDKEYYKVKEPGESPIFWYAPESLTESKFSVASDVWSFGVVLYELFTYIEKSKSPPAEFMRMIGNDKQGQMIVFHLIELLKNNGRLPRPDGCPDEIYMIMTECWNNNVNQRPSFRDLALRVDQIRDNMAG
Mitogen-activated protein kinase 9 (Homo sapiens), sequence (P45984 whole entry, looked up): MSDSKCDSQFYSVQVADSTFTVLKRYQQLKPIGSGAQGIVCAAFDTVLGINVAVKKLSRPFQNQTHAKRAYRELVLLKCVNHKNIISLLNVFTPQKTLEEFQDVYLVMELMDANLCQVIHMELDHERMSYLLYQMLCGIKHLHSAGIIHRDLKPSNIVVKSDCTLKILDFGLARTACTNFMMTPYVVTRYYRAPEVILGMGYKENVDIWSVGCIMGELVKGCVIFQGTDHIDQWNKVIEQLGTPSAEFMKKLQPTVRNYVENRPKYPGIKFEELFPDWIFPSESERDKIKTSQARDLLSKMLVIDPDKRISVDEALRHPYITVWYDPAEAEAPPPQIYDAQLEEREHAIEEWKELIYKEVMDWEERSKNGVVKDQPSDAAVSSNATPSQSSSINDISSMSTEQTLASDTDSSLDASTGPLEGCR

SMILES: Nc1ncnc2c1c(-c1ccc(Oc3ccccc3)cc1)cn2C1CCCC1
- residual activity [1]: 4%
- residual activity [2]: 96%
- residual activity [3]: 124%
- residual activity [4]: 91%
- residual activity [5]: 65%
- residual activity [6]: 100%
- residual activity [7]: 64%
- residual activity [8]: 104%
- residual activity [9]: 92%
- residual activity [10]: 77%

SMILES: O=C(c1cc2cc(O)ccc2[nH]1)c1cc2cc(O)ccc2[nH]1
- residual activity [1]: 16%
- residual activity [4]: 64%
- residual activity [5]: 17%
- residual activity [10]: 51%

SMILES: O=C(CCCc1ccc(-c2ccccc2F)cc1)Nc1ccc(O)cc1
- residual activity [1]: 98%
- residual activity [2]: 108%
- residual activity [3]: 111%
- residual activity [4]: 104%
- residual activity [5]: 104%
- residual activity [6]: 99%
- residual activity [7]: 98%
- residual activity [8]: 93%
- residual activity [9]: 99%
- residual activity [10]: 109%

SMILES: COc1cc2ncnc(Nc3cccc(Cl)c3)c2cc1OC
- residual activity [1]: 105%
- residual activity [2]: 123%
- residual activity [3]: 86%
- residual activity [4]: 109%
- residual activity [5]: 118%
- residual activity [6]: 112%
- residual activity [7]: 122%
- residual activity [10]: 73%

SMILES: NC(=O)Nc1sc(-c2ccc(F)cc2)cc1C(N)=O
- residual activity [1]: 1%
- residual activity [2]: 4%
- residual activity [3]: 0%
- residual activity [4]: 42%
- residual activity [5]: 5%
- residual activity [6]: 94%
- residual activity [7]: 52%
- residual activity [8]: 84%
- residual activity [9]: 67%
- residual activity [10]: 60%

SMILES: CCN(CC)CCNC(=O)c1c(C)[nH]c(/C=C2\C(=O)Nc3ccc(Cl)cc32)c1C
- residual activity [1]: 2%
- residual activity [2]: 72%
- residual activity [3]: 20%
- residual activity [4]: 62%
- residual activity [5]: 16%
- residual activity [6]: 97%
- residual activity [7]: 82%
- residual activity [10]: 80%

SMILES: N#C/C(=C\c1ccc(O)c(O)c1)C(=O)NCc1ccccc1
- residual activity [1]: 104%

SMILES: CC(C)(C)n1nc(Cc2cccc3ccccc23)c2c(N)ncnc21
- residual activity [1]: 106%
- residual activity [2]: 101%
- residual activity [3]: 121%
- residual activity [4]: 99%
- residual activity [5]: 100%
- residual activity [6]: 108%
- residual activity [7]: 78%
- residual activity [8]: 108%
- residual activity [9]: 78%
- residual activity [10]: 28%

SMILES: COc1ccc2c(c1)c(C1=C(c3c[nH]c4ccccc34)C(=O)NC1=O)cn2CCCN(C)C
- residual activity [1]: 79%
- residual activity [2]: 114%
- residual activity [3]: 81%
- residual activity [4]: 102%
- residual activity [5]: 50%
- residual activity [6]: 104%
- residual activity [7]: 57%
- residual activity [8]: 111%
- residual activity [10]: 74%

SMILES: Nc1ncnc2[nH]nc(Nc3ccc(F)cc3)c12
- residual activity [1]: 78%
- residual activity [2]: 103%
- residual activity [3]: 93%
- residual activity [4]: 101%
- residual activity [5]: 90%
- residual activity [6]: 105%
- residual activity [7]: 93%
- residual activity [8]: 92%
- residual activity [9]: 93%
- residual activity [10]: 98%

SMILES: Nc1nc(Nc2ccc(S(N)(=O)=O)cc2)nn1C(=O)c1c(F)cccc1F
- residual activity [1]: 40%
- residual activity [2]: 11%
- residual activity [3]: 0%
- residual activity [4]: 7%
- residual activity [5]: 1%
- residual activity [8]: 102%
- residual activity [9]: 48%
- residual activity [10]: 51%

SMILES: CCCC(=O)Oc1ccc2[nH]c(C(=O)c3cc4ccccc4[nH]3)cc2c1
- residual activity [1]: 101%
- residual activity [2]: 103%
- residual activity [3]: 100%
- residual activity [6]: 94%
- residual activity [7]: 81%
- residual activity [9]: 89%
- residual activity [10]: 69%

SMILES: CCCCc1c(-c2ccc(OC)cc2)[nH]c2nccnc12
- residual activity [1]: 92%
- residual activity [2]: 71%
- residual activity [3]: 49%
- residual activity [4]: 81%
- residual activity [5]: 86%
- residual activity [6]: 105%
- residual activity [8]: 91%
- residual activity [9]: 109%
- residual activity [10]: 48%

SMILES: O=S(=O)(NCCNC/C=C/c1ccc(Br)cc1)c1cccc2cnccc12
- residual activity [1]: 100%

SMILES: Nc1ncnc2c1cnn2-c1ccccc1
- residual activity [1]: 97%
- residual activity [2]: 126%
- residual activity [3]: 93%
- residual activity [9]: 95%
- residual activity [10]: 78%

SMILES: Cn1sc(=O)n(Cc2ccccc2)c1=O
- residual activity [1]: 83%
- residual activity [2]: 91%
- residual activity [3]: 98%
- residual activity [6]: 89%
- residual activity [7]: 88%
- residual activity [8]: 91%
- residual activity [9]: 93%
- residual activity [10]: 75%

SMILES: COc1ccc(COc2ccc(Cc3cnc(N)nc3N)cc2OC)cc1
- residual activity [1]: 99%

SMILES: CSc1nc(-c2ccc(F)cc2)c(-c2ccnc(NC(C)c3ccccc3)c2)[nH]1 (configuration not stated)
- residual activity [1]: 53%
- residual activity [6]: 90%
- residual activity [7]: 32%
- residual activity [8]: 39%
- residual activity [9]: -6%
- residual activity [10]: 4%

SMILES: Cn1c2ccccc2c2c3c(c4c5ccccc5n(CCC#N)c4c21)CNC3=O
- residual activity [1]: 4%
- residual activity [2]: 4%
- residual activity [3]: 3%
- residual activity [4]: 1%
- residual activity [5]: 2%
- residual activity [7]: 31%
- residual activity [9]: 73%
- residual activity [10]: 7%

SMILES: CN(C)S(=O)(=O)c1ccc2c(c1)/C(=C/c1cc3c([nH]1)CCCC3)C(=O)N2
- residual activity [1]: 22%
- residual activity [2]: 67%
- residual activity [3]: 25%
- residual activity [4]: 66%
- residual activity [5]: 48%
- residual activity [6]: 99%
- residual activity [7]: 94%
- residual activity [10]: 89%

SMILES: CC(C)c1nn(-c2c(Cl)cccc2Cl)c2nc(Cc3ccc(OCCO)cc3)[nH]c(=O)c12
- residual activity [1]: 96%
- residual activity [2]: 85%
- residual activity [3]: 100%
- residual activity [4]: 103%
- residual activity [5]: 106%
- residual activity [7]: 94%
- residual activity [8]: 99%
- residual activity [9]: 86%
- residual activity [10]: 81%

SMILES: COc1cc2c(cc1OC)-c1n[nH]c(Nc3cccc(F)c3)c1C2
- residual activity [1]: 41%
- residual activity [3]: 108%
- residual activity [5]: 114%
- residual activity [8]: 101%
- residual activity [9]: 69%
- residual activity [10]: 53%

SMILES: CCOC(=O)c1c(C)[nH]c(/C=C2\C(=O)Nc3ccccc32)c1C
- residual activity [1]: 99%
- residual activity [2]: 92%
- residual activity [3]: 100%

SMILES: COc1cc2nccc(Oc3ccc(NC(=S)NC(=O)c4ccccc4C)cc3)c2cc1OC
- residual activity [1]: 48%
- residual activity [4]: 86%
- residual activity [5]: 92%
- residual activity [6]: 95%
- residual activity [7]: 78%
- residual activity [9]: 87%
- residual activity [10]: 69%

SMILES: c1ccc(-c2cnc(Nc3ccc(OCCN4CCCC4)cc3)s2)cc1
- residual activity [1]: 30%
- residual activity [2]: 111%
- residual activity [3]: 105%
- residual activity [6]: 112%
- residual activity [7]: 70%
- residual activity [10]: 80%

SMILES: O=C(Nc1nc2ccccc2n1CCN1CCOCC1)c1cccc([N+](=O)[O-])c1
- residual activity [1]: 52%
- residual activity [2]: 24%
- residual activity [3]: 40%
- residual activity [4]: 85%
- residual activity [5]: 69%
